mHTT CaM bind – mutant huntingtin-calmodulin interaction inhibitors – biochemical, AlphaScreen, primary screen; inhibition, % at 15 µM; AlphaScreen His-mHTT/GST-CaM binding, luminescence; AID 1671202, 2021; 190,000 tested, 3.6% active;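 note: 0% = both proteins with DMSO and 100% = one protein alone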
Pf apPOL inh – Pf-apPOL inhibitors, biochemical, fluorescence; Plasmodium falciparum apicoplast DNA polymerase (apPOL); Recombinant Pf-apPOL, molecular beacon fluorescence, 1.5 h; inhibition, % at 10 µM; 210,000 tested, 0.25% active; AID 1794808, 2022
An asterisk follows results filed as active. The entries come from a sample that favours hits as a whole. Cut-off read from the data, not from the text of the source: active = inhibition above about 50%; inactive = the rest.

`Cc1ccc[n+](C2C(c3ccc([N+](=O)[O-])cc3)C(C#N)=C(S)NC2(O)C2CC2)c1` (centres undefined) gave mHTT CaM bind 84* and Pf apPOL inh -1.
Cc1ccc2nc(NC(=O)c3cnccn3)sc2c1 was read as mHTT CaM bind 4 and Pf apPOL inh 2.
`CCn1cc(CN2CCC(c3nc(-c4ccccc4)no3)C2)cn1` (centres undefined) gave mHTT CaM bind 28 and Pf apPOL inh 0.
Screening CN(C)S(=O)(=O)c1ccc(C(=O)N2Cc3nn(C(C)(C)C)c(-n4cccc4)c3C2)cc1 returned mHTT CaM bind 54* and Pf apPOL inh -3.
`N#CC(c1ccccc1O)N1N=C(c2ccccc2)CC1c1ccccc1` (centres undefined) gave mHTT CaM bind 92* and Pf apPOL inh -6.
C=CCNC(=O)c1c[nH]c2ccc(S(=O)(=O)N(C)c3ccc(Cl)cc3F)cc2c1=O was read as mHTT CaM bind 7 and Pf apPOL inh -5.
For CC(=O)N1CCN(C(=O)c2c(C(C)C)nn(-c3ccc(C)cc3)c2C(C)C)CC1 the results were mHTT CaM bind 11 and Pf apPOL inh -1.
`CCCC1c2cccn2CCN1C(=O)Nc1ccc(C)c(F)c1` (centres undefined) gave mHTT CaM bind 51* and Pf apPOL inh 3.
Screening CCCN1CCN(c2ncc3c(n2)CCN(Cc2cccc(Br)c2)C3)CC1 returned mHTT CaM bind 45 and Pf apPOL inh -6.
CCCNC(=O)c1cnn2c(C)c(Cc3ccc(F)cc3)c(C)nc12 was read as mHTT CaM bind -1 and Pf apPOL inh -4.
CCN(CC)S(=O)(=O)c1ccc(F)c(C(=O)Nc2ccc(C)c(Cl)c2)c1 was read as mHTT CaM bind -5 and Pf apPOL inh -5.
CC(C)(C)N=C1Nc2ccccc2NC12CCCN(C(=O)NCc1ccco1)C2 (centres undefined) was read as mHTT CaM bind 30 and Pf apPOL inh 4.
O=C(COc1ccc2c(c1)C(=O)CC2)Nc1cccnc1 was read as mHTT CaM bind -13 and Pf apPOL inh -7.
Screening N#Cc1cccc(NC(=O)c2ccncc2)c1 returned Pf apPOL inh -7.
For O=C(CN1CCN(C2c3ccccc3-c3ccccc32)CC1)Nc1ccc(F)cc1 the results were mHTT CaM bind 46 and Pf apPOL inh 3.
Screening Oc1[nH]c2ccccc2c1C=NCc1ccc(F)cc1 returned mHTT CaM bind 24 and Pf apPOL inh -2.
`O=C(CC1CCCC1)N1CCC(CCOc2ccc(F)cc2)CC1` gave mHTT CaM bind -15 and Pf apPOL inh -4.
CCN(CC)C(=O)C1CCCN(c2ccc([N+](=O)[O-])cc2C=O)C1 (centres undefined) was read as mHTT CaM bind 70* and Pf apPOL inh 0.
`O=C(Nc1ccc2c(N3CCOCC3)ncnc2c1)c1cccc(Cl)c1` gave mHTT CaM bind 88* and Pf apPOL inh -11.
Screening COc1ccccc1-c1noc(C2CCCN2C(=O)Nc2ccc(F)c(Cl)c2)n1 (centres undefined) returned mHTT CaM bind 10 and Pf apPOL inh 0.
For CCOCCCNC(=O)C1CCCN(C(=O)Cc2cccc3ccccc23)C1 (centres undefined) the results were mHTT CaM bind -5 and Pf apPOL inh 6.
`COc1ccc(N2CCN(C(=O)c3ccc(S(=O)(=O)N4CCC(C)CC4)cc3)CC2)cc1` gave mHTT CaM bind 8 and Pf apPOL inh -1.
Cc1ccnc(NC(c2ccsc2)c2ccc3cccnc3c2O)c1 (centres undefined) was read as mHTT CaM bind 100* and Pf apPOL inh -1.
Screening COc1ccc(C(=O)N2CCc3cn(C)c4cccc(c34)C2)c(OC)c1 returned mHTT CaM bind 47 and Pf apPOL inh -2.
O=C(NCc1ccccc1)C1CCc2nc(N3CCCCC3)ncc2C1 (centres undefined) was read as mHTT CaM bind 3 and Pf apPOL inh -3.
`O=C(Nc1ccc(Br)c2cccnc12)c1ccc([N+](=O)[O-])cc1Cl` gave mHTT CaM bind -2 and Pf apPOL inh -2.
CSc1cc(-c2cccs2)[nH]c(=O)c1C#N was read as Pf apPOL inh -4.
`CC(=O)Nc1ccc(-c2cn3nc(-c4ccccc4)sc3n2)cc1` gave mHTT CaM bind 58* and Pf apPOL inh 0.
COc1ccccc1N1CCN(C(=O)CC(c2ccccc2)c2ccccc2)CC1 was read as mHTT CaM bind 76* and Pf apPOL inh 2.
CN1CCN(c2ccc(-c3cccc(NC(=O)c4cccs4)c3)nn2)CC1 was read as mHTT CaM bind -10 and Pf apPOL inh 2.
`O=C(Cc1ccccc1)Nc1ccc(Nc2ccccc2)cc1` gave mHTT CaM bind 62* and Pf apPOL inh -4.
O=C(Nc1ccc(F)cc1F)N1CCC(N2CCN(Cc3ccc(F)cc3)C2=O)CC1 was read as mHTT CaM bind 14 and Pf apPOL inh 1.
Screening CCOC(=O)CCC(=O)N1CCN(c2nnc(SCC(=O)NC(C)C)s2)CC1 returned mHTT CaM bind -7 and Pf apPOL inh -1.
Nc1ccccc1N=Cc1cc(Br)cc(Cl)c1O was read as mHTT CaM bind 66* and Pf apPOL inh 2.
Screening CCn1cc2c3c(cccc31)CN(C(=O)Cc1cccc(F)c1)CC2 returned mHTT CaM bind 66* and Pf apPOL inh -2.
O=C(C1CC1)N1CCCC1c1nc2cc(-c3ccc(F)cc3F)ccc2o1 (centres undefined) was read as mHTT CaM bind 48 and Pf apPOL inh -5.
For COc1cc(OC)c(NC(=O)C2CCN(c3cc(=O)n(C)c(=O)n3C)CC2)cc1Cl the results were mHTT CaM bind 59* and Pf apPOL inh -2.
Screening CN1CC(=Cc2ccco2)C(=O)C(=Cc2ccco2)C1 returned Pf apPOL inh 71*.
Screening O=C(CSc1cn(Cc2ccc(Cl)cc2)c2ccccc12)Nc1ccc2c(c1)OCO2 returned mHTT CaM bind 64* and Pf apPOL inh -3.
Screening COc1ccc(C2C(C#N)=C(N)Oc3n[nH]c(C)c32)cc1COc1cccc(Cl)c1 (centres undefined) returned mHTT CaM bind 69* and Pf apPOL inh 2.
`N#Cc1c(-c2cccs2)cc(-c2ccco2)[nH]c1=O` gave Pf apPOL inh 72*.
`COc1cc(C2C(C#N)=C(N)Oc3n[nH]c(-c4ccc(Cl)c(Cl)c4)c32)ccc1O` (centres undefined) gave mHTT CaM bind 99* and Pf apPOL inh -1.
`CC(=O)OC1CCC2(C)C(=CCC3C2CCC2(C)C(/C(C)=N\NC(N)=O)CCC32)C1` (centres undefined) gave mHTT CaM bind inactive.
`COc1cccc(NC(=O)CN2CCC(c3nc(-c4ccccc4)no3)CC2)c1` gave mHTT CaM bind -3 and Pf apPOL inh -1.
COc1ccc([C@@H]2C[C@@H](c3ccccc3)Oc3cc(C)cc(C)c32)cc1 was read as mHTT CaM bind -8 and Pf apPOL inh -6.
`COc1cccc(CN2CCCCC2c2nc(C(C)C)no2)c1` (centres undefined) gave mHTT CaM bind -42 and Pf apPOL inh -7.
COc1ccc(C(=O)N2CCC(COCc3ccccc3)CC2)cc1 was read as mHTT CaM bind 2 and Pf apPOL inh -10.
Screening CC(Oc1ccccc1)c1nc(-c2ccc3ncn(C)c3c2)no1 (centres undefined) returned mHTT CaM bind -9 and Pf apPOL inh -5.
Cc1cccc(NC(=O)N2CCn3cccc3C2C(C)C)c1 (centres undefined) was read as mHTT CaM bind 4 and Pf apPOL inh -10.
`COc1ccccc1NC(=O)CN1CCN(CC(=O)c2ccc3c(c2)OCO3)CC1` gave mHTT CaM bind -6 and Pf apPOL inh -8.
Screening CCc1nnc(NC(=O)C2CCN(c3ncnc4c3nc3n4CCCCC3)CC2)s1 returned mHTT CaM bind 4 and Pf apPOL inh -3.
